According to PubChem BioAssay (NCI):
About 83,000 compounds went through this panel and 20% of them were active in at least one assay; those are over-represented in the sample as a whole.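 The endpoint reported here, percent growth, reads 100 for growth as untreated, 0 for no net growth and -100 for all cells dead.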 Unmarked numbers belong to inactive results. Activity calls are given as the source filed them. How the source made its calls: active means growth percent below 10; inactive means the rest.

How the values were obtained:
Experiment in all cases: NCI-60 one-dose screen, 48 h (100 = growth as untreated, 0 = no growth, -100 = all killed)
Details in all cases: 10 µM unless noted
[1] = tested on: HCT-15 colon
[2] = tested on: HT29 colon
[3] = tested on: SNB-75 CNS
[4] = tested on: SNB-19 CNS
[5] = tested on: PC-3 prostate
[6] = tested on: SK-MEL-5 melanoma
[7] = tested on: UACC-62 melanoma
[8] = tested on: SK-MEL-28 melanoma
[9] = tested on: SK-MEL-2 melanoma
[10] = tested on: EKVX NSCLC
[11] = tested on: SN12C renal
[12] = tested on: UO-31 renal
[13] = tested on: TK-10 renal
[14] = tested on: ACHN renal
[15] = tested on: CAKI-1 renal
[16] = tested on: A498 renal
[17] = tested on: CCRF-CEM leukemia
[18] = tested on: MOLT-4 leukemia
[19] = tested on: LOX IMVI melanoma

With `C=C(C)[C@@H]1CC[C@]2(C(=O)O)CC[C@]3(C)[C@H](CC[C@@H]4[C@@]5(C)C/C(=C/c6cccc(I)c6)C(=O)C(C)(C)[C@@H]5CC[C@]43C)[C@@H]12` as the compound, how does the growth [1] read?
Its growth is 19.4%.

What about the growth [2] of the same compound?
Its growth is 9.1% (active).

And the growth [3]?
Its growth is -36.5% (active).

And the growth [4]?
Its growth is 38%.

What about the growth [5] of the same compound?
Its growth is 15.5%.

And the growth [6]?
The growth was 13.9%.

And the growth [7]?
The growth was 30.9%.

What about the growth [8] of the same compound?
Its growth is 75.4%.

What about the growth [9] of the same compound?
The growth was 11.2%.

And the growth [10]?
Its growth is 24.9%.

What about the growth [11] of the same compound?
Its growth is 31.1%.

What about the growth [12] of the same compound?
Its growth is 23.6%.

What about the growth [13] of the same compound?
The growth was 29.6%.

And the growth [14]?
The growth was 30.5%.

What about the growth [15] of the same compound?
Its growth is 11.9%.

What about the growth [16] of the same compound?
Its growth is 22.1%.

And the growth [17]?
Its growth is 25.6%.

What about the growth [18] of the same compound?
The growth was 13%.

For `COc1cnc2c(c1)C(=O)c1c-2n(CCCNC(C)C)c(=O)c2cc([N+](=O)[O-])ccc12`, which growth [1] is on record?
The growth was -56.2% (active).

What about the growth [2] of the same compound?
Its growth is -33.7% (active).

And the growth [3]?
The growth was -79.2% (active).

What about the growth [4] of the same compound?
Its growth is -44.7% (active).

What about the growth [5] of the same compound?
The growth was -54.3% (active).

What about the growth [6] of the same compound?
The growth was -98.9% (active).

What about the growth [19] of the same compound?
Its growth is -86.9% (active).

And the growth [8]?
The growth was -62.6% (active).

And the growth [9]?
Its growth is -58.6% (active).

What about the growth [10] of the same compound?
The growth was -50% (active).

What about the growth [11] of the same compound?
Its growth is -54.6% (active).

And the growth [12]?
Its growth is -75.6% (active).

What about the growth [13] of the same compound?
Its growth is -63.6% (active).

What about the growth [15] of the same compound?
Its growth is -71.8% (active).

And the growth [16]?
The growth was -84.7% (active).

And the growth [17]?
The growth was 2.43% (active).

And the growth [18]?
Its growth is -15.6% (active).

`O=c1[nH]c2c3ccncc3cc(-c3cccc(Cl)c3)c2c2cnccc12` was tested. Which growth [1] did it give?
Its growth is 43.3%.

And the growth [2]?
The growth was 28.1%.

What about the growth [3] of the same compound?
Its growth is -21.8% (active).

What about the growth [4] of the same compound?
The growth was 75.7%.

What about the growth [5] of the same compound?
Its growth is 42.2%.

What about the growth [6] of the same compound?
The growth was 46.3%.

What about the growth [19] of the same compound?
The growth was 19.9%.

What about the growth [8] of the same compound?
Its growth is 25%.

What about the growth [9] of the same compound?
Its growth is 64.1%.

What about the growth [10] of the same compound?
Its growth is 74.8%.

And the growth [11]?
The growth was 57.1%.

And the growth [12]?
Its growth is 30.6%.

What about the growth [13] of the same compound?
The growth was 0.334% (active).

What about the growth [14] of the same compound?
The growth was 17.2%.

And the growth [15]?
The growth was 63.3%.

What about the growth [16] of the same compound?
The growth was 50.2%.

What about the growth [17] of the same compound?
Its growth is 56.4%.

What about the growth [18] of the same compound?
Its growth is 76.9%.

How did the growth [1] turn out when `Cc1ccc2[nH]cc(-c3nc(-c4cn(C)c5ncccc45)cs3)c2c1` was run?
Its growth is 83%.

What about the growth [2] of the same compound?
The growth was 74.6%.

What about the growth [3] of the same compound?
The growth was 85%.

What about the growth [4] of the same compound?
The growth was 109%.

And the growth [5]?
The growth was 57%.

And the growth [6]?
The growth was 76.9%.

What about the growth [7] of the same compound?
Its growth is 79.3%.

What about the growth [8] of the same compound?
The growth was 90.6%.

What about the growth [9] of the same compound?
Its growth is 89.4%.

What about the growth [10] of the same compound?
Its growth is 59.5%.

What about the growth [11] of the same compound?
Its growth is 87.8%.

And the growth [13]?
Its growth is 95%.

What about the growth [14] of the same compound?
The growth was 79.6%.

And the growth [15]?
The growth was 77.9%.

What about the growth [16] of the same compound?
Its growth is 72.2%.

And the growth [17]?
The growth was 58.5%.

What about the growth [18] of the same compound?
The growth was 53.3%.

Which growth [1] does the source give for `Nc1c(C(=O)Nc2c(Cl)cccc2Cl)sc2nc3c(cc12)C(=O)CCC3` here?
The growth was 35.5%.

And the growth [2]?
Its growth is 13.3%.

And the growth [3]?
Its growth is 14.1%.

And the growth [4]?
The growth was 39.6%.

And the growth [5]?
The growth was 39.9%.

What about the growth [6] of the same compound?
The growth was 10.4%.

What about the growth [19] of the same compound?
Its growth is 44.4%.

What about the growth [9] of the same compound?
Its growth is 27.3%.

What about the growth [10] of the same compound?
Its growth is 76%.

What about the growth [11] of the same compound?
Its growth is 47.6%.

What about the growth [12] of the same compound?
The growth was 48.3%.

What about the growth [13] of the same compound?
Its growth is 59.5%.

And the growth [14]?
Its growth is 50.9%.

What about the growth [15] of the same compound?
Its growth is 41.5%.

And the growth [17]?
Its growth is 54.8%.

What about the growth [18] of the same compound?
The growth was 65.3%.
